{
  "source": "PubChem BioAssay (Tox21)",
  "note": "Records with an inconclusive call do not appear. Active and inactive are the calls of the source. The call rests on the fitted dose curve; in most records, active means well fitted cell-killing curve with a large enough effect in the repeat runs; inconclusive means weak or mixed curves, or effect the other way; inactive means no such curve, though single readings can be large or run the other way. On the % scale 0 is the no-effect control and ±100 the full control effect; potency means the concentration at half of the fitted maximal effect.",
  "data": [
    {"assay": "qHTS assay to identify small molecule agonists of the RXR signaling pathway - cell viability counter screen (AID 1159529); further: nearly all actives have a fitted effect of over 50% in size;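 on activity change, negative = cytotoxicity: HEK 293T cells carrying an RXR-alpha UAS beta-lactamase reporter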", "conditions": "RXR-alpha-bla HEK293T viability, CellTiter-Glo, 16 h; series mostly up to 76.8 µM; activity change, negative = cytotoxicity: at the top concentration", "in_short": "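Steps: seed RXR-alpha-UAS-bla HEK 293T cells in assay medium containing 2% charcoal-stripped FBS; incubate 5 hr; add compounds in DMSO; incubate 16 hr at 37 C; after the bla read, add CellTiter-Glo and read luminescence at 30 min.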", "values": [
      {"molecule": "CCOC(=N)CC(=O)OCC", "activity change, negative = cytotoxicity": "-4.61% (inactive)"},
      {"molecule": "CCOC(=O)C(C)Oc1ccc(Oc2nc3ccc(Cl)cc3o2)cc1", "note": "(stereo not given)", "activity change, negative = cytotoxicity": "-0.476% (inactive)"},
      {"molecule": "Nc1ccc(Cl)cc1[N+](=O)[O-]", "activity change, negative = cytotoxicity": "0.854% (inactive)"},
      {"molecule": "CC(C)(CCl)c1ccccc1", "activity change, negative = cytotoxicity": "-5.44% (inactive)"},
      {"molecule": "N#C/C(=C1\\SCC(c2ccccc2Cl)S1)n1ccnc1", "note": "(stereo not given)", "activity change, negative = cytotoxicity": "11.9% [at 35.3 µM] (inactive)"},
      {"molecule": "CCCOc1ccc(S(=O)(=O)N2CCN(CC)CC2)cc1-c1nc2c(CC)n(Cc3ccccn3)nc2c(=O)[nH]1", "activity change, negative = cytotoxicity": "-15.1% (inactive)"},
      {"molecule": "CCCCN(CCCC)C(=S)SSC(=S)N(CCCC)CCCC", "Potency": "48.5 µM (active)"},
      {"molecule": "Nc1ccc(S(=O)(=O)O)cc1", "activity change, negative = cytotoxicity": "0.665% (inactive)"},
      {"molecule": "CC(C)c1nnc2ccc(-c3ocnc3-c3cc(F)ccc3F)cn12", "activity change, negative = cytotoxicity": "3.85% (inactive)"},
      {"molecule": "Cc1nccn1-c1ccc(Sc2cccc(C3(C(N)=O)CCOCC3)c2)cc1", "activity change, negative = cytotoxicity": "-4.1% (inactive)"},
      {"molecule": "Cc1cc(O)c2c(O)c3c(O)cccc3cc2c1", "activity change, negative = cytotoxicity": "-1.77% [at 35.3 µM] (inactive)"},
      {"molecule": "CC(=O)Oc1ccc2c(c1)CC[C@@H]1[C@@H]2CC[C@]2(C)[C@@H](O)CC[C@@H]12", "activity change, negative = cytotoxicity": "-9.88% [at 35.3 µM] (inactive)"},
      {"molecule": "CO/N=C1\\CN(c2nc3c(cc2F)c(=O)c(C(=O)O)cn3C2CC2)CC1CN", "note": "(stereo not given)", "activity change, negative = cytotoxicity": "-5.82% [at 35.3 µM] (inactive)"},
      {"molecule": "N#C/C(=C1/SC[C@@H](c2ccc(Cl)cc2Cl)S1)n1ccnc1", "activity change, negative = cytotoxicity": "-28.3% [at 35.3 µM] (inactive)"},
      {"molecule": "C=CC(=O)NCOCC(C)C", "activity change, negative = cytotoxicity": "11.5% (inactive)"},
      {"molecule": "O=C(O)Cc1ccc(-c2ccccc2)cc1", "activity change, negative = cytotoxicity": "-3.61% [at 35.3 µM] (inactive)"},
      {"molecule": "NCC1CCCC(CN)C1", "note": "(stereo not given)", "activity change, negative = cytotoxicity": "-12.1% (inactive)"},
      {"molecule": "C=C(C)C(=O)OCCOC(=O)CC(C)=O", "activity change, negative = cytotoxicity": "3.07% (inactive)"},
      {"molecule": "O=C(c1ccc(O)cc1)c1ccc(Cl)cc1", "activity change, negative = cytotoxicity": "-5.5% (inactive)"},
      {"molecule": "O=C(O)c1ccccc1NCCc1ccccc1", "activity change, negative = cytotoxicity": "-0.593% [at 35.3 µM] (inactive)"},
      {"molecule": "COCCOC(=O)C1=C(C)NC(C)=C(C(=O)OC/C=C/c2ccccc2)C1c1cccc([N+](=O)[O-])c1", "note": "(stereo not given)", "activity change, negative = cytotoxicity": "16.3% [at 35.3 µM] (inactive)"},
      {"molecule": "CCCCC(CC)C(=O)OCCOCCOCCOCCOC(=O)C(CC)CCCC", "note": "(stereo not given)", "activity change, negative = cytotoxicity": "0.141% (inactive)"},
      {"molecule": "CCOC(=O)c1ccccc1OC", "activity change, negative = cytotoxicity": "-0.572% (inactive)"},
      {"molecule": "CCCCCCCCCCOS(=O)(=O)O", "activity change, negative = cytotoxicity": "-4.44% (inactive)"},
      {"molecule": "C1COCO1", "activity change, negative = cytotoxicity": "0.134% (inactive)"},
      {"molecule": "Cc1ccc(/C=N/n2c(-c3ccccc3)csc2=S)cc1", "activity change, negative = cytotoxicity": "-19.6% [at 35.3 µM] (inactive)"},
      {"molecule": "Cc1ccc(Nc2nccc(N(C)c3ccc4c(C)n(C)nc4c3)n2)cc1S(N)(=O)=O", "activity change, negative = cytotoxicity": "-12.4% [at 35.3 µM] (inactive)"},
      {"molecule": "CC(C)=CC=O", "activity change, negative = cytotoxicity": "-5.47% (inactive)"},
      {"molecule": "CCOC(=O)[C@@H](C)Oc1ccc(Oc2nc3ccc(Cl)cc3o2)cc1", "activity change, negative = cytotoxicity": "7.3% (inactive)"},
      {"molecule": "CCCCCCCCCCCC[N+](C)(C)CCCS(=O)(=O)[O-]", "activity change, negative = cytotoxicity": "-25.2% (inactive)"},
      {"molecule": "CO[C@@]12[C@H](COC(N)=O)C3=C(C(=O)C(C)=C(N)C3=O)N1C[C@@H]1N[C@@H]12", "activity change, negative = cytotoxicity": "-15.9% [at 35.3 µM] (inactive)"},
      {"molecule": "ON(Cc1ccccc1)Cc1ccccc1", "activity change, negative = cytotoxicity": "-3.27% (inactive)"},
      {"molecule": "O=C(NCCCN1CCOCC1)c1ccc(Cl)cc1", "activity change, negative = cytotoxicity": "0.119% [at 35.3 µM] (inactive)"},
      {"molecule": "CC(C)CCCCCOC(=O)CCCCC(=O)OCCCCCC(C)C", "activity change, negative = cytotoxicity": "0.346% (inactive)"},
      {"molecule": "CNC(=O)N(c1ccccc1)c1ccccc1", "activity change, negative = cytotoxicity": "7.35% (inactive)"},
      {"molecule": "O=C(OCCOCCO)c1ccccc1Nc1cccc(C(F)(F)F)c1", "activity change, negative = cytotoxicity": "-25.6% [at 35.3 µM] (inactive)"},
      {"molecule": "CCC(Cc1ccccc1)(C(=O)c1ccc(N2CCOCC2)cc1)N(C)C", "note": "(stereo not given)", "activity change, negative = cytotoxicity": "-15.7% (inactive)"},
      {"molecule": "CCCCCCOC(=O)C(C)C", "activity change, negative = cytotoxicity": "7.97% (inactive)"},
      {"molecule": "CC(=O)OCC(=O)[C@H]1CC[C@H]2[C@@H]3CCC4=CC(=O)CC[C@]4(C)[C@H]3CC[C@]12C", "activity change, negative = cytotoxicity": "-19.7% [at 35.3 µM] (inactive)"},
      {"molecule": "NC(=O)N(O)[C@@H]1C=C[C@H](Oc2cccc(Oc3ccc(F)cc3)c2)C1", "activity change, negative = cytotoxicity": "-20.6% (inactive)"}
    ]}
  ]
}
